Sampled rows, rich in hits. Any-hit rate of the full collection: about 14%.
HCMV inh: blocks human cytomegalovirus replication | HFF cells, HCMV-luciferase reporter, 72 h; hits give low values | activity change, negative = inhibition, % at 57.5 µM | 410,000 compounds, 4.5% hits; in the data active means activity change below about -60%; inconclusive means no clear call, values can overlap the other calls; inactive means above about -39%
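Two compound doses tested in HFFs infected with HCMV-luciferase, MOI 1 PFU/cell, 72 h at 37C. Lysate luminescence read with OneGlo; data normalized against buffer-only and 10uM Salinomycin inhibitor controls.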
Lassa entry inh: blocks Lassa virus binding to or entry into cells | Potency, µM (titrated, usually from 37.9 µM), without a hit: at the top dose activity change, negative = inhibition, most hits filed as inhibitors | Lassa virus pseudotype entry inhibition, cell reporter | 300,000 compounds, 1.2% hits; calls by dose curve; tested in HEK293 cells; further: potency means the concentration at half of the fitted maximal effect; nearly all actives have a fitted effect of over 50% in size
Pf growth 96h: inhibits malaria parasite growth, 96 h. P. falciparum luciferase reporter growth, 96 h. Potency, µM (titrated, usually from 28.7 µM), for the others: at the top dose activity change, negative = inhibition, most hits filed as inhibitors. 320,000 compounds, 6.9% hits. AID 504834; further: potency means the concentration at half of the fitted maximal effect
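Erythrocytes infected with luciferase-expressing P. falciparum were dispensed at 2% hematocrit and 0.05% parasitemia (final), then incubated with compounds 96 hours at 37 C in 5% CO2. Luminescence after detection reagent addition reported growth.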
HCV inh: HCV inhibition | Huh7.5.1 HCVcc-Cre infection, luciferase reporter, 44 h | Potency, µM (top dose mostly 41.8 µM), inactives show top-dose activity change, negative = inhibition, usual class: inhibitors | 340,000 compounds, 3.4% hits; further: potency means the concentration at half of the fitted maximal effect
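Reporter virus HCVcc-Cre (~0.5 moi) infects cells exposed to compound; seeding density 1,000 cells/well with 4 h settling beforehand. Luminescence, 15 sec read, taken 44 h post-infection following a 15 min RT substrate incubation.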
Pf growth 48h: P. falciparum growth inhibition at 48 hours (one generation). P. falciparum luciferase growth in erythrocytes, 48 h. Potency, µM (series often up to 28.7 µM), for inactives: at the top dose activity change, negative = inhibition, usual class: inhibitors. 310,000 compounds, 5.9% hits. AID 504832; further: potency means the concentration at half of the fitted maximal effect
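Compounds are pin-transferred into medium, infected erythrocytes (2% hematocrit, 0.1% parasitemia final) are added, and plates sit one parasite generation at 37 C in 5% CO2. Detection reagent is then added and luminescence measured.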
MARV entry inh: blocks Marburg virus binding to or entry into cells | 300,000 compounds, 1.8% hits | Marburg virus pseudotyped entry inhibition, cell reporter | Potency, µM (titrated, usually from 37.8 µM), inactives show at the top dose activity change, negative = inhibition, most hits filed as inhibitors; calls by dose curve; tested in HEK293 cells; further: potency means the concentration at half of the fitted maximal effect
* = called active by the depositor; i = inactive; ? = inconclusive; . = no result shown; [ ] = dose if it differs, or a comment. Unless noted, the call rests on the fitted dose curve; in most records, active means well fitted inhibition curve with a large enough effect; inconclusive means small, poorly fitted or top-dose-only effect, or another doubt; inactive means no such curve, though single readings can be large or run the other way. On the % scale 0 is the no-effect control and ±100 the full control effect.

SMILES	HCMV inh	Lassa entry inh	Pf growth 96h	HCV inh	Pf growth 48h	MARV entry inh
COc1c(N2CCN(C(=S)NCc3ccccc3)C(C)C2)c(F)cc2c(=O)c(C(=O)O)cn(C3CC3)c12 (centres undefined)	-67*	11%	2.9µM*	10µM*	9.3µM*	-23%
Cc1cc(C)n(C(C)Sc2ccccc2)n1 (centres undefined)	10	.	-4%	11%	?	.
O=C(Cc1cccc([N+](=O)[O-])c1)Nc1ccccc1	-21	.	.	.	.	.
O=C(Nc1ccccc1)NN(C(=O)CCl)c1ccccc1	-102*	?	?	?	13µM*	?
Cc1cccc(C2(c3cccc(C)c3)CC2C(=O)Nc2ccc([N+](=O)[O-])cc2O)c1 (centres undefined)	-104*	?	?	?	2.1µM*	13µM*
CCCCN1C(=O)/C(=C/C=C/c2ccco2)C(=O)NC1=S	20	6%	-15%	-5%	-1%	2%[46.1 µM]
Cc1ccc2c(c1)C(=O)N1c3cc(C)c(C)cc3NC(=O)C1C(=O)N2 (centres undefined)	-22	.	.	.	.	.
Cc1ccc(-c2nn(Cc3ccccc3)cc2C(=O)NCC2CCCO2)cc1 (centres undefined)	-7	4%	-8%	?	?	5%
CCc1ccc(-n2nc3ccc(NC(=O)c4cc5ccccc5o4)cc3n2)cc1	8	4%[46.1 µM]	.	.	.	-6%[46.1 µM]
CCc1ccc(OCC(=O)O/N=C(\N)c2ccncc2)c(Br)c1	138	-25%	7.4µM*	?	179%	16%
O=C(COc1ccc(Cl)cc1)Nc1ccc2nc(SCC(=O)N3CCOCC3)sc2c1	-19	11%[46.1 µM]	.	.	.	?
CCN1CCN(c2ccc(S(=O)(=O)N3CCOCC3)cc2NC(=O)/C=C/c2ccc([N+](=O)[O-])cc2)CC1	7	-4%[46.1 µM]	3.7µM*	25µM*	2.6µM*	?
Cc1c(Cl)cccc1NC(=O)c1ccc2c(c1)CCCN2S(C)(=O)=O	-2	22%[46.1 µM]	.	.	.	22%[46.1 µM]
COc1cc(NC(=O)C2CCCN2C(=O)OCc2ccccc2)cc(OC)c1 (centres undefined)	-5	-18%	0%	?	7.4µM*	-1%
Cc1ccccc1S(=O)(=O)NCC1CCCO1 (centres undefined)	-6	8%	35%	-4%	17%	-6%
Cc1c(C)n(CCc2ccccc2)c2ncnc(NCCCN(C)C)c12	?	3%[46.1 µM]	?	?	?	8.9µM*
CC(=O)c1c(C)[nH]c(C(=O)OCC(=O)NCCC2=CCCCC2)c1C	?	1%	?	?	13µM*	?
Cc1oc(-c2cccc(Cl)c2)nc1CN1CCCC(C(=O)NCc2ccc(F)cc2)C1 (centres undefined)	4	6%[46.1 µM]	.	.	.	15%[46.1 µM]
Cc1cccc(C)c1OCC(O)CNC(C)C (centres undefined)	-10	17%	?	13%	.	8%
COc1ccc(CNC(=O)c2sc(=O)n(Cc3cc(C(C)=O)ccc3OC)c2C)cc1	-7	.	.	.	.	.
O=C(Cc1c[nH]c2ccccc12)NCc1ccc(Cl)cc1	2	20%	57%	1%	2%	-8%
COc1ccc(CNc2ccc3c(c2)CCC3)cc1Br	7	.	7.4µM*	-3%	56%	.
CCc1cc(C(=O)Cc2ccc(F)cc2)c(O)cc1O	-77*	?	69%	3%	?	?
COc1ccccc1CN1CC(C(=O)N(C)CCc2ccccn2)CCC1=O (centres undefined)	10	.	.	.	.	.
CCS(=O)(=O)c1ccc(OC)c(Nc2ncc(-c3cccc(F)c3)o2)c1	.	-34%	.	.	.	.
SMILES	HCMV inh	Lassa entry inh	Pf growth 96h	HCV inh	Pf growth 48h	MARV entry inh
FC(F)(F)c1ccc(C2[C@H]3CN(Cc4cccnc4)[C@H](c4ccccc4)C34CC2(c2ccccc2)C4)cc1 (some centres undefined)	?	.	2.3µM*	-2%[8.37 µM]	2.9µM*	.
Cc1c(C(=O)Nc2ccc(F)c(Cl)c2)oc2ccc(S(=O)(=O)N(C)C3CCCCC3)cc12	12	12%[46.1 µM]	.	.	.	.
CC1CC(C)CN(C(=O)CNC(=O)c2sc3ccccc3c2Cl)C1 (centres undefined)	?	.	-83%	8.9µM*	?	.
c1ccc(CCNc2ncnc3ccccc23)cc1	-89*	.	-5%	1.1µM*	278%	.
COc1cc(-c2nc3cc(C)ccn3c2NC2CCCCC2)ccc1-c1ccc(C(C)=O)cc1	-94*	.	10µM*	?	5.2µM*	.
CCc1ccc(OCC(=O)NC(NC(=S)Nc2ccccc2OC)C(Cl)(Cl)Cl)cc1 (centres undefined)	-72*	-28%	57%	?	?	-14%
CCOc1ccc(CCNC(=O)c2ccc(C)c(S(=O)(=O)N3CCOCC3)c2)cc1OCC	-5	?	.	10µM*	.	?
N#C/C(=C\c1cccc([N+](=O)[O-])c1)C(=O)Nc1cccnc1	-29	5%	-9%	0%	-5%	10%[46.1 µM]
Nc1nc(SCc2ccccc2)cc(SCc2ccccc2)n1	11	?	.	-12%	.	?
CC(C)CN1CC(=O)N2C(c3ccccc3)c3[nH]c4ccccc4c3C[C@H]2C1=O (some centres undefined)	8	.	?	-15%	12µM*	.
CC(C)CCCC(C)NC(=O)c1cc(S(=O)(=O)N2CCCCC2)ccc1N1CCOCC1 (centres undefined)	-6	.	9.3µM*	11µM*	?	.
CCO[C@@H]1OC(C(=O)N2CCN(Cc3ccccc3)CC2)=C[C@H](c2cn(C(C)=O)c3ccccc23)[C@H]1CCCO	-16	.	8.3µM*	-9%[8.37 µM]	8.3µM*	.
CNC(=O)Oc1ccc(-c2cn3cc(Cl)ccc3n2)cc1	?	7.3µM*	4%	?	24%	8.2µM*
CC(C)Oc1ccccc1/C=N/NC(=O)c1ccccc1Cl	-32	.	7%	-21%	8%	.
Cc1ccc(-n2c(O)c(C=Nc3ccc4c(c3)OCO4)c3ccccc3c2=O)cc1C	-39	-5%	6%	1%	?	-12%
CCOc1ccccc1C1CC(=O)Nc2cc(C)c(C)cc21 (centres undefined)	-19	.	12µM*	?	16%	.
CCc1ccc(OCC(=O)Nc2c(C(=O)c3ccc(Br)cc3)oc3ccccc23)cc1	25	-1%[46.1 µM]	.	.	.	-7%[46.1 µM]
COC(=O)[C@@H]1[C@@H](CO)[C@@H]2Cn3c(ccc(Br)c3=O)[C@H]1N2C(=O)Cc1ccccn1	4	.	.	.	.	.
CN(Cc1ccco1)C(=O)CN1C(=O)NC(c2ccccc2)(c2ccccc2)C1=O	-26	-3%	?	25%	?	7%
COc1ccc2oc(=O)c(C(=O)Nc3cccc(C)c3)cc2c1	1	0%[46.1 µM]	0%	?	41%	?
CS(=O)(=O)N1CCc2cc(C(=O)Nc3ccc(C(F)(F)F)cc3)ccc21	-63*	?	.	.	.	14%[46.1 µM]
COc1ccc(Sc2nnc(Cc3ccccc3)c3ccccc23)cc1	-89*	-32%[14.3 µM]	37%	.	?	?
NC(=S)N/N=C\c1c2ccccc2cc2ccccc12	-24	13%	-16%	13µM*	-3%	?
COc1cccc(C2CC(c3cccc(NS(C)(=O)=O)c3)=NN2C(=O)c2ccccc2)c1OC (centres undefined)	-73*	14µM*	?	?	1.9µM*	?

Screening results deposited in PubChem BioAssay by National Center for Advancing Translational Sciences (NCATS).
